The campaign covered roughly 47,000 compounds. About 2,000 (4.3%) were called active. Cut-off read from the data, not from the text of the source: active = inhibition above about 30%; inactive = the rest. Many of the other results were omitted from the sample, so actives are more common in it than they were.

Ubiquitin carboxyl-terminal hydrolase 8 (Homo sapiens), sequence (P40818 whole entry, looked up): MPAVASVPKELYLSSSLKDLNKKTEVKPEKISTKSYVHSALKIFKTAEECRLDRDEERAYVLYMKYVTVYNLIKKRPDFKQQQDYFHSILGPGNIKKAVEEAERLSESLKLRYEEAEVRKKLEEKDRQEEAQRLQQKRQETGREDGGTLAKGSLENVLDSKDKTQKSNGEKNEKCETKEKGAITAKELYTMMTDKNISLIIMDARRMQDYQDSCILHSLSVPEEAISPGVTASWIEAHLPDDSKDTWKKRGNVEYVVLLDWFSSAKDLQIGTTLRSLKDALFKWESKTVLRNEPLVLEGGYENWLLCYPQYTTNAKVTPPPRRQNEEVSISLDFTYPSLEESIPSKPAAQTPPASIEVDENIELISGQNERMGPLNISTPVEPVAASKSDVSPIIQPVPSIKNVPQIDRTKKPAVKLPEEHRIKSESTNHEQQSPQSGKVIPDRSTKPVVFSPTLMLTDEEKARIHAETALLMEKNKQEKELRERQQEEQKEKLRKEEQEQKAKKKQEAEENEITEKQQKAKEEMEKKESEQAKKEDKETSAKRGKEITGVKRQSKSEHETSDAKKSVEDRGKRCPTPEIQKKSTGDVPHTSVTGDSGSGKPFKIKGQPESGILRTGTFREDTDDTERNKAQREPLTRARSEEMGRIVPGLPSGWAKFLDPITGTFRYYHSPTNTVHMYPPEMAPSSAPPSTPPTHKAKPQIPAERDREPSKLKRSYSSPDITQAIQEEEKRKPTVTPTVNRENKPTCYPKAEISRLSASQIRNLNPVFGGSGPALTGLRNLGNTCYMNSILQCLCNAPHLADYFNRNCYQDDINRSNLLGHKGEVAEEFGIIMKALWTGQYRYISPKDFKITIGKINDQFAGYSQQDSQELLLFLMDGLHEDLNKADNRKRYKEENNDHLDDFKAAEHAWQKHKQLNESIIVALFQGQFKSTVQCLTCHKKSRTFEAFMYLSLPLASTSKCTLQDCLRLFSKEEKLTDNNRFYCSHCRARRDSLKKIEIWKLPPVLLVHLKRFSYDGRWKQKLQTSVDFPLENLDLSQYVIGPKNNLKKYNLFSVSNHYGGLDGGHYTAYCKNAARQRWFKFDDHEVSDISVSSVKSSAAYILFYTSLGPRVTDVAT

The test concerns the target Ubiquitin carboxyl-terminal hydrolase 8 (Homo sapiens) (UniProt P40818). In words: inhibitors of human USP8 deubiquitinase (AID 1645853). As to conditions: purified USP8, Ub-rhodamine cleavage fluorescence, 30 min; at 20 µM; hits give high values.
Broadly, the inhibition is the change of the read-out against control, counted positive when it falls. With `COc1ccc(NC(=O)CSc2cn(CC(=O)N3CCCC3)c3ccccc23)cc1`, the inhibition was -38.7% (inactive).

With `COc1ccc(NC(=O)c2ccnc(Nc3ccc(OC)cc3)c2)cc1`, the inhibition is 25.4% (inactive).

Turning to `Nc1ccccc1-c1nnc(Cc2ccccc2)c(=O)[nH]1`, the inhibition is -0.271% (inactive).

For the compound `Cc1ccc(N2C(=O)CN(S(C)(=O)=O)CC2(C)C(=O)NC2CCCCC2)c(C)c1` (centres undefined), the inhibition was 15.1% (inactive).

Turning to `O=C(C1Cc2ccccc2CN1S(=O)(=O)c1ccc2c(c1)OCCO2)N1CCCC1` (centres undefined), the inhibition was 1.43% (inactive).

Consider `CCN1C(=O)c2ccccc2Sc2ccc(C(=O)NCc3ccc(OC)cc3OC)cc21`, for which the inhibition was 4.79% (inactive).

Consider `Cc1ccccc1-c1nc(-c2cn(CC(=O)Nc3ccccc3)cn2)no1`, for which the inhibition is 64.4% (active).

Take `CC(C)C(=O)N1[C@@H](c2ccccc2)C[C@@H]2NC(=O)CCC[C@H]21`: the inhibition is 1.29% (inactive).

Take `CC(c1ccccc1)n1c(CCCNC(=O)C2CCCCC2)nc2ccccc21` (centres undefined): the inhibition is -8.43% (inactive).

With `COc1ccccc1CNC(=O)c1ccc(Cl)c(S(=O)(=O)N2CCCC2)c1`, the inhibition was -5.09% (inactive).

As for `CNC(=O)N1C[C@H]2C[C@H](C(=O)Nc3ccc4c(c3)OCO4)[C@@H](C1)O2`, the inhibition was 37% (active).

In the case of `Cn1nc(C2CCCN(Cc3cc(F)cc(F)c3)C2)c2nccnc21` (centres undefined), the inhibition is 32.7% (active).

For the compound `CCN1CCN(c2nc(F)c3c(c2F)S(=O)(=O)CCN3CC2CCCO2)CC1` (centres undefined), the inhibition was 25.6% (inactive).

For `Cn1cc(-c2nc(C(=O)Nc3ccc(F)cc3)cs2)c2cccnc21`, the inhibition is 30.4% (active).

As for `O=C(COC(=O)c1ccc(F)cc1)NC1CCCc2ccccc21` (centres undefined), the inhibition is 7.36% (inactive).

Take `COc1ccc(CNC(=O)Cn2c(C)nc3onc(C)c3c2=O)cc1`: the inhibition was 2.79% (inactive).

On to `O=C(Cc1ccccc1Cl)Nc1ccc(N2CCOCC2)cc1`, for which the inhibition is 51.8% (active).

Turning to `Cc1cc2c(cc1CNC(=O)c1ccc3c(c1)CC(C)O3)OCCCO2` (centres undefined), the inhibition is -4.91% (inactive).

In the case of `Cc1ccc(-c2noc(-c3cccc(OCC(=O)N(C)C)c3)n2)cc1`, the inhibition was -30% (inactive).

For the compound `O=C(Cc1ccc(F)cc1)Nc1ccccc1Cc1ccccc1`, the inhibition was 19.3% (inactive).

As for `CN1[C@@H](CCC(=O)NCc2ccc(F)cc2)CNC(=O)[C@@H]2[C@H]1CCN2CC1CC1`, the inhibition is -6.51% (inactive).

On to `COc1cccc(S(=O)(=O)N2CCC(c3nccc(C)n3)C2)c1` (centres undefined), for which the inhibition was 0.292% (inactive).

With `CC1=C(C(=O)Nc2ccccc2)C(c2cccs2)n2ncnc2N1` (centres undefined), the inhibition was -32.6% (inactive).

On to `Cc1cc(C)cc(NC(=O)Cn2cnc(-c3nc(C)cs3)c2)c1`, for which the inhibition was -4.24% (inactive).

On to `COc1ccc(-c2ccc3nc(N4CCC(C(N)=O)CC4)sc3n2)cc1`, for which the inhibition is -18.5% (inactive).

Consider `O=C(NCc1noc(C2CCCC2)n1)C1CCCCC1`, for which the inhibition was 19.8% (inactive).

Consider `Cc1nc(N)ncc1C(=O)N1CCCC(C)(C(=O)NC2CCCC2)C1` (centres undefined), for which the inhibition is 4.82% (inactive).

Regarding `CCCCN(C)c1ccc2nnc(CCc3nc(-c4cc(OC)cc(OC)c4)no3)n2n1`, the inhibition is 84.8% (active).

As to `COc1ccc(-c2nc(-c3nnn(Cc4cccc(F)c4)c3C)no2)cc1`, the inhibition was 0.245% (inactive).

For `O=C1CC(C(=O)Nc2ccccc2F)N=C(N2CCN(c3ccccc3F)CC2)N1` (centres undefined), the inhibition is 3.41% (inactive).

Turning to `COc1cc(CN2CCCC(c3ncc(Cl)cc3S(C)(=O)=O)C2)cc(OC)c1` (centres undefined), the inhibition was -1.79% (inactive).

Take `O=c1c2c(ncn2C2CCCC2)n(Cc2ccccc2)c(=O)n1Cc1ccccc1`: the inhibition was 1.24% (inactive).

For the compound `COc1ccc(-c2c(C)noc2C)cc1S(=O)(=O)NC1CCCC1`, the inhibition is -9.12% (inactive).

Consider `Cc1cc(F)ccc1NC(=O)c1cc(C2CC2)n2nccc2n1`, for which the inhibition was -4.45% (inactive).

Turning to `CCc1cc(=O)n(CC(=O)NCC2CCCO2)c(N)n1` (centres undefined), the inhibition was 0.518% (inactive).

As to `CC(C)Cc1nc2sc3c(NCc4ccco4)ncnc3c2c2c1CCC2`, the inhibition was 16.6% (inactive).

On to `O=C(CCOc1ccccc1F)Nc1ccc2c(c1)OCO2`, for which the inhibition is 7.17% (inactive).

For `c1ccc(-c2ccc(NCc3ccc4c(c3)OCO4)nn2)cc1`, the inhibition was 92% (active).

Consider `Cc1nnc2ccc(-c3ccc(NC(=O)c4ccc(Br)o4)cc3)nn12`, for which the inhibition is 65.6% (active).

`O=C(NCC(=O)N1CCC2(CC1)NCCc1[nH]cnc12)c1ccc(Br)cc1`: the inhibition was 18.8% (inactive).

For the compound `CCC1=N[C@@]2(CC[C@@H]3CN(C(=O)Nc4ccc(CC)cc4)C[C@@H]32)C(=O)N1C`, the inhibition is -21.1% (inactive).

Consider `CC1(C)CCC2(C(=O)O)CC[C@]3(C)C(=CC[C@@H]4[C@@]5(C)CCC(O)C(C)(C)[C@@H]5CC[C@]43C)C2C1` (some centres undefined), for which the inhibition is 4.43% (inactive).

Take `O=C(CSc1ccc2nnc(-c3ccccc3)n2n1)N1CCCc2ccccc21`: the inhibition was 29.4% (inactive).

For the compound `COc1ccc(-c2noc(C3(c4ccccc4)CCOCC3)n2)cc1`, the inhibition is 19.2% (inactive).

Take `COc1ccc(CNC(=O)CSc2nnc3c4ccccc4nc(-c4ccco4)n23)cc1`: the inhibition was -1.03% (inactive).

As to `Cc1cnc(NC(=O)Cn2cnc3c2c(=O)n(C)c(=O)n3C)s1`, the inhibition is 19.6% (inactive).

For the compound `O=C(C1CC1)N1CC[C@@H]2Oc3ccccc3S(=O)(=O)N(Cc3ccccc3)[C@H]2CC1`, the inhibition is -86.6% (inactive).

Consider `O=C(NCCc1ccccc1)c1ccc2c(=O)n(Cc3ccco3)c(=O)n(Cc3cccc([N+](=O)[O-])c3)c2c1`, for which the inhibition was 83.9% (active).

With `CCN1CCN(c2ccc(NC(=O)C3CCCCC3)cn2)C1=O`, the inhibition was 1.18% (inactive).

For the compound `CCCN1CCC(N2C[C@@H]3CN(S(=O)(=O)c4ccccc4)C[C@@H]3C2)CC1`, the inhibition was -38.2% (inactive).

In the case of `c1cnc(Nc2cnc(C3CCCN(Cc4cnc[nH]4)C3)cn2)cn1` (centres undefined), the inhibition is -10.5% (inactive).

As for `CC1=C(C(=O)Nc2ccccc2)C(c2ccc(OCc3c(Cl)cccc3Cl)cc2)n2ncnc2N1` (centres undefined), the inhibition is -1.68% (inactive).

On to `CN1CCCN(C(=O)c2cc(-c3ccn(C)n3)n3ccccc23)CC1`, for which the inhibition is -22.2% (inactive).

As for `CC(C)OC(=O)c1cc2c(ccn2-c2ccc(F)cc2)n1Cc1ccccn1`, the inhibition was 64% (active).

`N#Cc1ccc(-c2nc(CS(=O)(=O)c3ccc(Cl)cc3)no2)cc1`: the inhibition was -6.87% (inactive).

As for `CNC(=O)C1(C)CN(C(=O)c2ccc3[nH]c(C)c(C)c3c2)CCO1` (centres undefined), the inhibition was -61.8% (inactive).

Consider `C=C1CCC2[C@](C)(CCC[C@]2(C)C(=O)OC)[C@H]1CCc1ccoc1C[N+](C)(C)Cc1ccccc1` (some centres undefined), for which the inhibition was 30.8% (active).

Turning to `Cc1ccnc(SCc2nc(-c3ccc4c(c3)ncn4C)no2)n1`, the inhibition was 2.93% (inactive).

Take `Cn1c2c(c(=O)n(C)c1=O)C(c1cccc(Cl)c1Cl)CC(=O)N2` (centres undefined): the inhibition was -0.255% (inactive).

Regarding `COc1cccc(-n2c(=O)[nH]c3c(C(N)=O)nc(-c4ccccn4)nc32)c1`, the inhibition is -282% (inactive).

In the case of `O=C(Nc1cc(Cl)ccc1F)c1cnc(-c2ccccc2)nc1-c1ccncc1`, the inhibition is -14% (inactive).

As for `O=C(CCc1nnc2n(Cc3ccccc3)c(=O)c3ccccc3n12)N1CCN(C(=O)c2ccco2)CC1`, the inhibition was 2.75% (inactive).

For the compound `COc1cccc(C(=O)OCc2csc(-c3ccccc3)n2)c1OC`, the inhibition is 4.14% (inactive).

As to `CCOc1ccc(NC(=O)Cn2cc(C(=O)c3ccc(Cl)cc3)c(=O)c3cc(OC)ccc32)cc1`, the inhibition is -4.68% (inactive).

As to `COCCN1C(=O)Cc2c(C)nc(C3(C)CCCN(c4cc(C)ncn4)C3)nc21` (centres undefined), the inhibition is 6.73% (inactive).

As to `CNc1nc(C2CCCN(C(C)=O)C2)nc2c1CCN(C(=O)c1oc3ccccc3c1C)C2` (centres undefined), the inhibition is -2.25% (inactive).

As for `C[C@H](NC(=O)Cc1ccc(Cl)cc1)C(=O)N1CCC2(CC1)NCCc1[nH]cnc12`, the inhibition is 21.2% (inactive).

Regarding `CC1CCN(c2nc(F)c3c(c2F)S(=O)(=O)CCN3Cc2cccnc2)CC1`, the inhibition was 85.2% (active).

As for `Cc1ccccc1NC(=O)Cc1csc2nc(-c3ccc(F)cc3)cn12`, the inhibition was 85.8% (active).

As for `CCCCN(c1ccccc1)S(=O)(=O)c1cccc(C(=O)OCC(=O)NCc2ccc3c(c2)OCO3)c1`, the inhibition was 22.8% (inactive).

On to `COc1ccc(C(=O)N2CCC(Cc3nc(-c4cnccn4)no3)CC2)cc1`, for which the inhibition was 6% (inactive).

Turning to `Cc1cccc(CNC(=O)CN2C(=O)C3CCCN3C(=O)c3cccc(C)c32)c1` (centres undefined), the inhibition was 5.77% (inactive).

For the compound `Nc1cc(C2CCN(C(=O)Cc3ccc(F)cc3)CC2)no1`, the inhibition is 1.13% (inactive).

Regarding `COc1cccc(CCNC(=O)Cc2cc(-c3ccc(C)cc3)on2)c1`, the inhibition is -12.1% (inactive).

Take `Cc1noc(-c2cccn(Cc3cc(F)ccc3F)c2=O)n1`: the inhibition is 2.57% (inactive).

In the case of `Cc1nn(-c2ccc(F)cc2)c(C)c1S(=O)(=O)NCc1ccc2c(c1)OCO2`, the inhibition was -20.2% (inactive).

In the case of `O=C(CN1CCC(c2nc(-c3ccccc3)no2)CC1)Nc1ccccc1`, the inhibition is 3.46% (inactive).

For `O=C(NCc1ccco1)c1ccc2c(=O)nc3c(-c4ccc(F)cc4)n[nH]n3c2c1`, the inhibition was -4.4% (inactive).

Turning to `O=C(C1CCCCC1)N1CCN(c2ncnc3c2nnn3Cc2ccccc2)CC1`, the inhibition is 6.37% (inactive).

For `O=C(Nc1c2c(nn1-c1cccc(Cl)c1)CS(=O)(=O)C2)c1cccs1`, the inhibition is 9.3% (inactive).

As for `Cc1ccc2cc(CNc3ccccc3)c(=O)n(CC(=O)Nc3ccccc3C)c2c1`, the inhibition is 92.8% (active).

Consider `O=C(Cc1ccc(Cl)cc1)NCC(=O)Nc1nc2ccccc2[nH]1`, for which the inhibition is -1.55% (inactive).

Turning to `N#Cc1ccc(NC(=O)COC(=O)c2ccc3ccccc3n2)cc1`, the inhibition is -17.7% (inactive).

Turning to `CC(Nc1nnc(Cc2ccccc2)c(=O)[nH]1)c1ccccc1` (centres undefined), the inhibition is 85.5% (active).

Turning to `Cc1nc(CC(=O)Nc2ccc(F)c(F)c2)sc1C(=O)NC1CC1`, the inhibition is 10.3% (inactive).

In the case of `CC(=O)N1Cc2ccccc2OC2(CCN(CC(=O)Nc3cccc(C)c3C)CC2)C1`, the inhibition was -15.9% (inactive).

On to `Cc1csc(C2(NC(=O)Cc3cc(C)on3)CCCC2)n1`, for which the inhibition was 74.9% (active).

`N#Cc1ccc(NC(=O)Nc2cccn(Cc3ccccc3F)c2=O)cc1`: the inhibition is 96.4% (active).

As to `COc1cc(N2CC[C@@H]3[C@@H](CO[C@H]3CNc3ncccn3)C2)ncn1`, the inhibition was -92.4% (inactive).

(Values after PubChem BioAssay AID1645853 (Buhrlage Lab, Dana-Farber Cancer Institute and Novartis …, 2021).)
